A selection: hits, their analogues and other compounds. The true share with any hit is near 19%.
HT1080 IDH1KD tx = kills HT-1080 cells with IDH1 knockdown; AID 686971; Potency, µM (series often up to 46.1 µM), actives largely listed as cytotoxic; HT-1080 IDH1 knockdown viability, ATP luminescence, 48 h; 2% of 360,000 active
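Knockdown cells (IDH1KD HT-1080) received compounds 2 h after plating at 750 cells/well and were kept 48 h at 37 °C in 5% FBS RPMI. A CellTiter-Glo luminescence read gave % activity for curve fitting.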
KB-V1 cytotox = KB-V1 MDR subline cytotoxicity | KB-V1 MDR cells viability, CellTiter-Glo, 72 h | Potency, µM (highest dose often 46.1 µM), actives largely listed as cytotoxic | 3.4% of 400,000 active | AID 1347076; further: nearly all actives have a fitted effect of over 60% in size
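KB-V1 MDR subline cells in DMEM (phenol-red free, 10% FBS) exposed to compounds in qHTS concentration series for 72 h at 37 degrees C. Viability read by CellTiter-Glo luminescence; concentration-effect curves fitted after normalization and correction.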
HT1080-NT tox = kills 2HG-producing HT-1080-NT fibrosarcoma cells | HT-1080-NT fibrosarcoma viability, CellTiter-Glo ATP luminescence, 48 h | Potency, µM (doses to about 46.1 µM), hits mostly cytotoxic | 1.6% of 360,000 active | AID 686970;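 further: NT is the 2HG producing partner of a matched IDH1 knockdown line; nearly all actives have a fitted effect of over 55% in size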
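HT-1080-NT; 750 cells/well; 5% FBS RPMI; 48 h compound, 37 degrees C; CellTiter-Glo luminescence; curve fitting and curve-class assignment.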
DT40 TDP1 CPT = DT40-hTDP1 cell growth loss with CPT | chicken DT40 Tdp1-/-;hTDP1 cells + 20 nM CPT, ATP luminescence, 48 h | 12% of 420,000 active | AID 686979 | Potency, µM (doses to about 46.2 µM), most hits filed as inhibitors; further: nearly all actives have a fitted effect of over 55% in size
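Chicken DT40 Tdp1-/- cells complemented with human TDP1, 400 cells/well, exposed to compounds plus 20 nM camptothecin for at least 48 h at 37 C; viability read as ATP content by CellTiter-Glo luminescence.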
DT40 TDP1 no CPT = qHTS for Inhibitors of human tyrosyl-DNA phosphodiesterase 1 (TDP1): qHTS in cells in absence of CPT; Potency, µM (titrated, usually from 46.2 µM), hits mostly inhibitors; 15% of 420,000 active; AID 686978, 2013; DT40 Tdp1-/- hTDP1 cells, no CPT, ATP luminescence, 48 h; further: nearly all actives have a fitted effect of over 55% in size
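Chicken DT40 Tdp1-/- cells stably complemented with human TDP1 were seeded at 400 cells/well with DMSO in place of 20 nM camptothecin. After compound pinning, cells grew at least 48 hr at 37 °C; viability read by CellTiter-Glo luminescence.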
KB-3-1 cytotox = kills parental KB-3-1 adenocarcinoma cells; 1.4% of 400,000 active; Potency, µM (top dose mostly 46.1 µM), actives largely listed as cytotoxic; KB-3-1 viability, CellTiter-Glo ATP luminescence, 72 h; AID 1347075; further: nearly all actives have a fitted effect of over 60% in size
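Multi-concentration cytotoxicity screen in KB-3-1 cells grown in DMEM lacking phenol red with 10% FBS. After 72 h at 37 °C with compound, ATP-dependent luminescence was recorded.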
Hits are given with their value; - = inactive; ? = inconclusive; . = not tested or not shown. The call rests on the fitted dose curve; in most records, active means well fitted curve in the direction sought with a large enough effect; inconclusive means small, poorly fitted or top-dose-only effect, or another doubt; inactive means no such curve, though single readings can be large; an effect the other way counts as inactive or inconclusive.

SMILES	HT1080 IDH1KD tx	KB-V1 cytotox	HT1080-NT tox	DT40 TDP1 CPT	DT40 TDP1 no CPT	KB-3-1 cytotox
C=Cc1ccc(Cn2c(C)c(C(=O)NCc3ccc4c(c3)OCO4)sc2=O)cc1	-	?	-	?	?	?
O=c1c2sc3ccccc3c2n(Cc2ccccc2F)c(=O)n1CCc1ccccc1	.	-	.	-	-	-
Cc1c(C(=O)NCC2CCCO2)sc2nc(-c3ccc(F)cc3)cn12 (stereo not drawn)	-	-	-	15µM	?	-
Cc1cccc(NC(=O)CSc2ncc3c(n2)-c2ccccc2N(Cc2ccc(F)cc2)S3(=O)=O)c1C	.	-	.	?	-	-
COc1cccc(-c2nc(NCCN3CCOCC3)c3ccccc3n2)c1O	-	?	?	15µM	18µM	-
CCCCNC(=O)C1(C)CCC(=O)N1c1cc(C(C)(C)C)nn1C (stereo not drawn)	-	-	-	-	-	-
C[n+]1ccccc1N1CCN(c2ccccc2Cl)CC1	-	-	-	23.1µM	?	20.6µM
O=C(/C=C/c1ccccn1)c1cc(Cl)cc(Cl)c1O	?	?	16µM	?	?	?
COCCn1c(=NC(=O)/C=C/c2cccs2)sc2cc(NC(C)=O)ccc21	-	?	-	?	23.1µM	-
COc1cccc(N2CCN(C(=O)c3cccc(NC(=O)c4nsc5ccccc45)c3)CC2)c1	.	-	.	?	20.6µM	-
O=c1[nH]c(C(Cl)Cl)nc2sc3c(c12)CCN(Cc1ccccc1)C3	-	-	-	-	?	-
O=C(O)C1(Nc2ccc(Cl)cc2)CCCC1	-	?	-	-	-	-
COc1ccc(CN(C)CC(=O)Nc2cc(OC)c([N+](=O)[O-])cc2C)c(OC)c1	-	?	-	13µM	14.6µM	-
Cc1ccc(NC(=O)Nc2ccno2)cc1	-	-	-	?	16µM	-
COc1ccc(OC)c(C(=O)c2ccc(C(=O)c3cc(OC)ccc3OC)cc2)c1	-	-	-	?	?	-
CC1(C)CC(=O)C(C(=O)/C=C/NCCc2ccccc2)C(=O)C1	?	-	?	-	?	-
CCOC(=O)c1ccccc1NC1c2ccccc2C(=O)N1c1ccc(C)cn1 (stereo not drawn)	-	-	-	?	18µM	-
Cc1cc(C)cc(N(C)S(=O)(=O)c2nnc(NC(=O)COc3ccc(C)c(C)c3)s2)c1	.	.	.	-	-	.
CCc1nc2c(OCc3cc(Cl)cc(Cl)c3)cccn2c1N(C)C(=O)Nc1ccccc1OC	?	20.6µM	?	23.1µM	?	?
Cc1ccc(CSCC(=O)Nc2cc(S(=O)(=O)N3CCOCC3)ccc2OC(C)C)cc1	-	?	-	?	23µM	-
CCC(=O)Nc1ccccc1-c1nnn(CC(=O)N2c3ccccc3CC2C)n1 (stereo not drawn)	-	?	-	?	-	-
O=C(CCl)Nc1ccccc1C(=O)NCc1ccccc1	?	?	-	23µM	?	?
Cc1n[nH]c(=O)nc1N1CCc2ccccc2C1	-	-	-	-	18µM	-
C/C(=N\NC(=O)c1cc2ccccc2cc1O)c1ccc(C)o1	?	?	?	18.4µM	14.6µM	?
COc1cc2oc(-c3ccccc3)cc(=O)c2cc1O	.	.	.	-	-	.
SMILES	HT1080 IDH1KD tx	KB-V1 cytotox	HT1080-NT tox	DT40 TDP1 CPT	DT40 TDP1 no CPT	KB-3-1 cytotox
Cc1ccccc1-c1nn2c(=O)cc(CN3CCN(C(=O)/C=C/c4ccccc4)CC3)nc2s1	.	-	.	16µM	?	-
Cc1ccccc1NC(=O)C1CC(Cl)=CCC1C(=O)O (stereo not drawn)	-	-	-	?	13µM	-
Cc1cnc(SCc2ccccn2)nc1C1CCCN(C(=O)c2noc3c2CCCC3)C1 (stereo not drawn)	.	.	.	10µM	15µM	.
Cc1ccccc1OCC(=O)N/N=C/c1ccncc1	-	-	-	-	-	-
Cc1ccc(Sc2cnccc2C#N)cc1	-	-	-	-	-	-
COc1cc(-c2cc(NC=O)c3ncc(-c4ccc(F)cc4)n3c2)cc(OC)c1OC	?	?	?	?	?	-
CSc1cccc(NC(=S)NCCCN2CCN(c3ccc(F)cc3)CC2)c1	-	-	-	-	-	-
COc1ccc(-c2oc3c(c2C(=O)OCCO)C(OCCCO)CCC3)cc1 (stereo not drawn)	-	?	-	?	?	-
C/C(=N\NC(=O)COc1ccccc1[N+](=O)[O-])c1cccs1	?	?	-	-	?	-
CN(CC(=O)Nc1cccc(F)c1)C(=O)c1ccc(NC2CC2)c([N+](=O)[O-])c1	-	-	-	?	-	-
O=C(NCCCN1CCC(Cc2ccccc2)CC1)C1CC(=O)N(C2CCCCCC2)C1 (stereo not drawn)	-	-	-	?	26µM	-
CN(CC(=O)Nc1ccc(Cl)c(Cl)c1)CC(=O)N1CCCCCC1	-	-	-	?	25.9µM	-
Cc1cccc(/C=C2/C(=O)/C(=C/c3ccccc3C)C3CCC2N3C)c1 (stereo not drawn)	-	-	-	21µM	18µM	-
OC[C@@H]1CN(Cc2ccc(-c3ccccc3)cc2)C[C@H](n2cnc3c(Nc4ccccc4)ncnc32)O1	10.3µM	20.6µM	?	4.11µM	?	13µM
Cc1ccccc1OCc1nc2ccccc2n1Cc1ccccc1Cl	.	-	.	?	10.3µM	-
CCC(C)NCCCCOc1ccc(Br)cc1 (stereo not drawn)	-	-	-	?	16µM	-
O=C(Nc1ccc(F)cc1F)Nc1csc2ccccc12	?	-	?	?	23.1µM	-
O=C(Nc1cccc(O)c1)c1cc(-c2ccccc2Cl)on1	-	-	-	-	-	-
CN(CC(=O)Nc1ccc(Cl)c(Cl)c1)C(=O)C1CCC1	-	-	-	-	?	-
COc1cc(Br)cc(/C=N/NC(=O)Cc2ccc(C(F)(F)F)cc2[N+](=O)[O-])c1O	16.4µM	-	?	1.84µM	2.59µM	?
COCCCNC(=O)CN1C(=O)/C(=C/c2ccccc2)Sc2ccccc21	-	?	?	?	14.6µM	-

Bioassay records: PubChem, National Center for Advancing Translational Sciences (NCATS)
